Bioassay records as filed in PubChem.
NPSR antagonist: blocks cAMP signaling of the human neuropeptide S receptor; Q6W5P4; CHO-NPSR cells, cAMP TR-FRET, antagonist mode; 1% of 220,000 active; AID 1461; Potency, µM (titrated, usually from 38.3 µM), for inactives: at the highest dose activity change, negative = inhibition, most hits filed as inhibitors; note: % is set by controls: 0 for no effect and ±100 for the full control effect; nearly all actives have a fitted effect of over 50% in size
Target sequence (Q6W5P4 whole entry, looked up): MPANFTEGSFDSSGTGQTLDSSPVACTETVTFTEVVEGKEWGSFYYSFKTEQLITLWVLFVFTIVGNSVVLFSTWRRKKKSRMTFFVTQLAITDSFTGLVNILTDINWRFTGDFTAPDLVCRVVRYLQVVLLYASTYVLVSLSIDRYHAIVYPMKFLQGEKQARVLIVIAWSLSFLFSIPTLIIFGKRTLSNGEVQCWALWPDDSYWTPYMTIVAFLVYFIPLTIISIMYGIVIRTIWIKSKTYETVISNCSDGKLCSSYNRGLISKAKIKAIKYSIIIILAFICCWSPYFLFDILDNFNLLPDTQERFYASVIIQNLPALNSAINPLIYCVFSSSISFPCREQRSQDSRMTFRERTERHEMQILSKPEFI
HTT cytoprotect: protects HTT-Q103 PC12 cells, measured by ATP | PC12 HTT-Q103 induced, cytoprotection, ATP luminescence, 40 h | Potency, µM (titrated, usually from 56.4 µM), for inactives: cytoprotection (ATP increase), usual class: activators | 0.14% of 230,000 active | AID 1471; note: % of control where 0% means no effect; nearly all actives have a fitted effect of over 45% in size
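PC12 cells with ecdysone-inducible HTT exon 1 Q103-GFP, induced with 100 nM tebufenozide and co-treated with library compounds in a dose series (1536-well, 1500 cells/well). Cytoprotection read as ATP content by ATPlite luminescence.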
IMPase Li cell: IMPase inhibition in cells with lithium potentiation; CHO-M1 cells, IP1 TR-FRET (IP-One), carbachol + lithium; 0.35% of 210,000 active; Potency, µM (doses to about 59.4 µM), for inactives: at the highest dose activity, negative = IMPase inhibition, hits mostly inhibitors;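 note: IP1 builds up when IMPase is blocked and the TR-FRET signal falls; plate controls were basal vehicle for no effect and high inhibitor control for full effect; nearly all actives have a fitted effect of over 50% in size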
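Readout is a homogeneous TR-FRET IP1 immunoassay (Ex 320, Em 665 and 620), where raised cytosolic IP1 lowers signal. Cells were CHO-M1 treated 30 min at 37C with test compounds plus a little lithium; AC50 values came from Hill-equation fitting.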
HttQ103 aggreg: inhibitors of mutant huntingtin aggregate formation in PC12 cells. Potency, µM (series often up to 46.1 µM), for the others: top-dose activity change, negative = inhibition, usual class: inhibitors. 1.1% of 220,000 active. PC12 HttQ103-GFP aggregates, Acumen cytometry, 40 h. AID 1688; note: % is set by controls: 0 for no effect and ±100 for the full control effect; nearly all actives have a fitted effect of over 60% in size
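Multiplexed with ATP-based cell death, this channel scores GFP aggregates in PC12 cells expressing inducible HTTex1-Q103-GFP. Induction used 100 nM tebufenozide; compounds were tested in concentration series.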
ERK EGF inh: inhibitors of EGF-stimulated ERK signaling pathway; HEK293-V1b, EGF-stimulated phospho-ERK AlphaScreen; 0.41% of 130,000 active; Potency, µM (series often up to 11.5 µM), for inactives: at the highest dose activity change, negative = inhibition, hits mostly inhibitors;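 note: plate controls were stimulated vehicle wells for no effect and unstimulated vehicle basal for full effect; nearly all actives have a fitted effect of over 55% in size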
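HEK293 cells stably expressing V1b receptor, serum-reduced (1% FBS) overnight, got compound for 30 min at 37C, then 25 nM EGF for 5 min. Lysate phospho-ERK read by AlphaScreen SureFire; AC50 from Hill fits.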
Starred values were filed as active, the others as inactive; u = inconclusive; x = no result given; [ ] = remark or other dose. Rows were chosen to be rich in hits. Some 1.9% of all compounds tested hit in one or more screens of this group. Calls come from the whole dose curve; as a rule, active = well fitted curve in the direction sought with a large enough effect; inconclusive = small, poorly fitted or top-dose-only effect, or another doubt; inactive = no such curve, though single readings can be large; an effect the other way counts as inactive or inconclusive. Potency is the fitted concentration of half-maximal effect.

SMILES	NPSR antagonist	HTT cytoprotect	IMPase Li cell	HttQ103 aggreg	ERK EGF inh
C(=N\Nc1nc2ccccc2[nH]1)/c1cccc2nccnc12	-1.1%	-61.9%[10 µM]	x	u	-10.8%[57.5 µM]
Cc1ccc(C2C(C(=O)c3ccco3)=C(O)C(=O)N2c2nnc(C)s2)cc1 (centres undefined)	-19.9%[46.1 µM]	-26.5%	10µM*	-1.1%	x
COCCNc1nc(C)nc2c1nc(-c1ccccc1)n2CC1CCN(C)CC1	x	u	-19.8%	x	22.4%
O=C(C1=C(O)C(=O)N(CCCN2CCOCC2)C1c1ccccn1)c1cccs1 (centres undefined)	-22.9%[46.1 µM]	4.6%	24.0%[38.3 µM]	u	x
CN1CCN(c2ncc3nc(-c4cc(F)cc(F)c4)c(=O)n(-c4ccccc4)c3n2)CC1	x	1.8%	-6.7%	x	u
O=C(O)CN(c1ccc(F)cc1)S(=O)(=O)c1ccc2c(c1)OCCO2	8.4%[46.1 µM]	3.16µM*	-10.0%[38.3 µM]	x	x
NC(=O)c1c(-c2ccc(Cl)cc2Cl)csc1NC(=O)Cc1ccccc1	-19.1%	-0.4%[10 µM]	19.0%	11.2µM*	-2.7%
CCCCCCCCCCCCCC[n+]1ccc(C)cc1	x	-97.4%	x	22.4µM*	x
COc1cc2ncnc(NCc3ccccc3)c2cc1OC	2.8%[46.1 µM]	7.8%[10 µM]	13.7%	u	x
CC1=C(Cl)C2=NS(=O)(=O)CCN2C=C1Cl	9.6%	x	-4.1%	0.112µM*	-2.4%
COc1ccc(C(=O)/C(C#N)=N/Nc2ccccc2[N+](=O)[O-])cc1	-4.5%	-2.5%[10 µM]	12.3%	u	u
O=C(Nc1ccncc1)Nc1ccc(F)cc1F	16.5%[46.1 µM]	-3.6%[1.9 µM]	4.2%[38.3 µM]	35.5µM*	x
COc1cccc(NC(=O)CSc2nc3c(c(-c4ccco4)c2C#N)CCCC3)c1	-4.5%[46.1 µM]	u	11.2µM*	16.9%	x
Nc1nc(Cl)cc(N2CCC(c3cc(-c4ccc(Cl)cc4)n[nH]3)CC2)n1	10µM*	-87.1%	6.6%[38.3 µM]	u	x
C=CCn1c(NCCc2ccccc2)nc2c1c(=O)n(C)c(=O)n2C	-0.5%[46.1 µM]	11.0%[10 µM]	22.4%[38.3 µM]	11.2µM*	x
Cc1ccc(-c2nc(=S)c3c(n2Cc2ccco2)CC(C)(C)OC3)cc1	-10.4%[46.1 µM]	-0.5%	3.98µM*	u	x
O=C(O)CCCCCC[C@@H]1C(=O)NC(=O)N1CC[C@@H](O)C1CCCCC1	x	-3.5%[1.9 µM]	x	x	x
CCOC(=O)N1CCC(N2C(=O)c3ccccc3C2Nc2cccnc2)CC1 (centres undefined)	-13.8%[46.1 µM]	-6.7%	1.0%[38.3 µM]	24.3%	x
CCOC(N)=O	x	14.7%	2.2%	-4.5%	-1.5%
OC(C#Cc1ccccn1)c1cccs1 (centres undefined)	u	5.9%	6.8%[38.3 µM]	5.01µM*	x
CCCCC(CC)COC(=O)COc1ccc(Cl)cc1Cl (centres undefined)	x	4.9%	-1.7%	x	x
COC(=O)c1c(C)n(-c2ccc(OC)cc2)c2ccc(O)cc12	-11.4%[46.1 µM]	-15.3%	26.8%[38.3 µM]	11.2µM*	x
Cc1cc(N2C(=O)C(O)=C(C(=O)c3ccco3)C2c2ccc(O)cc2)no1 (centres undefined)	-3.6%[46.1 µM]	12.9%	u	8.0%	x
C[C@H]1Cc2c(-c3ccccc3)nc3c(c2CO1)CN(C(=O)C1CCCCC1)CC3	x	-1.5%[10 µM]	9.5%	x	x
CCOC(=O)C1=C(C)N(C)C(=S)NC1c1ccc(Cl)cc1 (centres undefined)	-15.0%	x	12.6%	20µM*	5.9%
SMILES	NPSR antagonist	HTT cytoprotect	IMPase Li cell	HttQ103 aggreg	ERK EGF inh
CCn1c(Cl)c(C=O)s/c1=N\S(=O)(=O)c1ccccc1	10µM*	-96.8%[10 µM]	x	1.41µM*	17.8µM*
COc1ccc(S(=O)(=O)N2CCN(c3ccc(C)cc3C)CC2)cc1OC	-5.6%[46.1 µM]	16.6%	46.9%[38.3 µM]	35.5µM*	x
Nc1ccc(/C=C/c2ccc(N)cc2S(=O)(=O)O)c(S(=O)(=O)O)c1	x	9.8%	x	18.7%	x
Cc1ccc(CN=Cc2[nH]c3ccc(Br)c(Cl)c3c2O)cc1	2.9%[46.1 µM]	-1.9%	8.91µM*	5.8%	x
COC(=O)c1cnn(-c2nc(OC)cc(OC)n2)c1C	13.5%	-26.5%[10 µM]	0.3%	-17.1%	-4.5%
COc1cccc(CNc2nc3ccccc3n2CCN2CCCCC2)c1OC	11.0%	0.1%[10 µM]	18.3%	12.6µM*	u
CC1(c2ccccc2)CC(C)(C)N2C(=O)C3(C(C#N)=C(N)Oc4cc(O)ccc43)c3cccc1c32 (centres undefined)	u	-7.1%	27.6%[38.3 µM]	-12.5%	x
CC[C@@H](C)[C@@H](CO[C@@H](Cc1ccccc1)C(=O)N[C@@H](CCS(C)(=O)=O)C(=O)OC(C)C)NC[C@@H](N)CS	x	-65.5%	9.2%	x	x
C[C@]12CCC(=O)C=C1CCC1C3CC[C@](O)(C(=O)CO)[C@@]3(C)CC3OC312 (some centres undefined)	x	-37.6%	7.4%	x	u
N=c1c2c(n(Cc3ccccc3)c3c1CCC3)CCC2	-8.5%[46.1 µM]	-59.0%	13.7%[38.3 µM]	8.91µM*	x
CCOc1ccc(/C=C2/C(=N)N3OC(C)=CC3=NC2=O)cc1OC	-10.7%	-14.1%	u	-8.9%	-2.7%[57.5 µM]
O=C(OCc1nc2scc(-c3ccccc3)c2c(=O)[nH]1)c1cccc([N+](=O)[O-])c1	-1.0%[46.1 µM]	-2.7%[10 µM]	x	-15.4%	x
CCCCCCC#CC1C=CC(OC(=O)OCC)C(COC(=O)OCC)O1 (centres undefined)	x	2µM*	x	x	x
O=C1[C@H]2[C@H]3C=C[C@@H](C4[C@H]3[C@@H]3C(=O)N(CN5CCSCC5)C(=O)[C@H]43)[C@H]2C(=O)N1CN1CCSCC1 (some centres undefined)	x	x	-6.0%	x	x
CCn1c(NCc2cc(OC)ccc2OC)nc2ccccc21	0.8%[46.1 µM]	-32.2%	5.4%[38.3 µM]	7.9%	x
CCN(CC)c1ccc(/C=N/NC(=O)Cc2cccs2)c(O)c1	-25.1%	-89.2%[10 µM]	18.4%	25.1µM*	7.4%
O=C(CCCN1C(=O)c2ccccc2C1=O)Nc1c2c(nc3c1CCC3)CCC2	-7.0%[46.1 µM]	-8.4%	11.2µM*	5.5%	x
Cc1ccc(Cn2c(NCCc3ccccc3)nc3c2c(=O)n(C)c(=O)n3C)cc1	-5.8%[46.1 µM]	-28.6%	38.8%[38.3 µM]	u	x
Cc1ccc(S(=O)(=O)N(C(=O)c2ccncc2)c2ccc3oc4c(c3c2)CCCC4)cc1[N+](=O)[O-]	-22.1%	-11.9%[10 µM]	0.8%	u	3.4%
COc1ccc2c(C)cc(SCC(=O)Nc3ccc(Cl)cn3)nc2c1	u	x	8.91µM*	22.0%	1.2%
CCOc1cc(/C=C2\C(=O)N(c3nc(-c4ccc(Br)cc4)cs3)N=C2c2ccccc2)ccc1O	10µM*	-24.6%	16.6%[38.3 µM]	1.8%	x
COc1ccc(C(=O)/C(C#N)=N/Nc2ccc([N+](=O)[O-])cc2)cc1	-13.2%	-161.8%	15.5%	1.26µM*	u
COc1ccccc1-c1n[nH]c(=S)n1-c1ccccc1	11.3%[46.1 µM]	-133.5%	2µM*	-7.1%	x
